What all share (set-up): scale not given: direction of the effect not stated beside the values
Assay [1] concerns the target Protein translocase subunit SecA (Escherichia coli (strain K12)) (UniProt P10408). The experiment in a line: Assay to Identify E. coli SecA ATPase Inhibitors. The class given is functional. The conditions noted are these: 30 µM.
In assay [2] the target is T1, Ubiquitin-activating enzyme e1, putative (Leishmania donovani (strain BPK282A1)) (UniProt E9BSI1).
T1 sequence (whole entry): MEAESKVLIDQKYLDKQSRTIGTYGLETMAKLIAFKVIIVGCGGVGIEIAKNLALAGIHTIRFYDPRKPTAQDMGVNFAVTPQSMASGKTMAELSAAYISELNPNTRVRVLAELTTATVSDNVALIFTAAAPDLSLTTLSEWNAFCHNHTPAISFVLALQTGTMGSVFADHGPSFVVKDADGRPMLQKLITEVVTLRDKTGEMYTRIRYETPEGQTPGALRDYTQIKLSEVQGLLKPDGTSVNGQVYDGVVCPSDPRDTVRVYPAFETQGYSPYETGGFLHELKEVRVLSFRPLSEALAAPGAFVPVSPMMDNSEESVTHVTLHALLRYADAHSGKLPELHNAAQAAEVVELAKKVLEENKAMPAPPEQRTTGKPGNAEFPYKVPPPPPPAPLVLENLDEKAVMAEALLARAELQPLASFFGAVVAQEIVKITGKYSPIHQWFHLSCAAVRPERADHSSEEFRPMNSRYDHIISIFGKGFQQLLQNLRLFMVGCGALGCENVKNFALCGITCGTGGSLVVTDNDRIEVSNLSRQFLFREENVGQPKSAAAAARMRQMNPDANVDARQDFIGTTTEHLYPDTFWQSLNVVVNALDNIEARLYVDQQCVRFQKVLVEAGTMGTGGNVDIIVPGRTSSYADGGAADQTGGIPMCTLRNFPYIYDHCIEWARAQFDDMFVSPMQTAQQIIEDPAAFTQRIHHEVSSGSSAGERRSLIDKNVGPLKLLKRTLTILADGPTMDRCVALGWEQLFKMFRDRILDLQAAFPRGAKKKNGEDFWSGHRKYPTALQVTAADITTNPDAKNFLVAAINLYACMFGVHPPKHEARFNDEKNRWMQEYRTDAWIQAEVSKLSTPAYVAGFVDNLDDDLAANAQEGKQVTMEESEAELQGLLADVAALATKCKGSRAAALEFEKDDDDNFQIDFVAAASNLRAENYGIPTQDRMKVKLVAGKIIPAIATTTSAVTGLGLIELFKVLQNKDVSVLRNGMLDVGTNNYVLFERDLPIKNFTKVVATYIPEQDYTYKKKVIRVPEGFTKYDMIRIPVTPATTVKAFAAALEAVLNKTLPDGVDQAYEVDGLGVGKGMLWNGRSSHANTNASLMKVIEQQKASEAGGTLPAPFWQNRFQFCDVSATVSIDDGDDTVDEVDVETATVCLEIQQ
The experiment in a line: Leishmania donovani Ubiquitin Activating Enzyme (LdE1). It counts as functional. The following applies: 30 µM.

For assay [3], the target named is AMP-activated protein kinase, AMPK (Homo sapiens) (UniProt P54646+O43741+P54619+Q9UGJ0+Q9Y478+Q13131+Q9UGI9). The experiment in a line: AMP-dependent Kinase enzyme assay. An in vitro enzyme assay that detects ADP turnover that is directly proportional to AMPK activity. This uses naive AMPK that is activated during the assay with MK-8722. The class given is functional. The following applies: 30 µM.

The target of assay [4] is Sialic acid-binding Ig-like lectin 9 (Homo sapiens) (UniProt Q9Y336). The experiment in a line: Hs-Siglec9 ALPHAscreen SOP 20170721. The conditions noted are these: 10 µM. Background: Bead proximity is the source of the signal in Alpha formats.
For the next assay, the system named is Trypanosoma cruzi. The experiment in a line: Trypanosoma cruzi phosphomannomutase and mannose-1-phosphate guanylyltransferase assay. The class given is functional. The conditions noted are these: 10 µM.
Assay [5] deals with T2, Arginase-2, mitochondrial (Homo sapiens) (UniProt P78540).
T2 sequence (whole entry): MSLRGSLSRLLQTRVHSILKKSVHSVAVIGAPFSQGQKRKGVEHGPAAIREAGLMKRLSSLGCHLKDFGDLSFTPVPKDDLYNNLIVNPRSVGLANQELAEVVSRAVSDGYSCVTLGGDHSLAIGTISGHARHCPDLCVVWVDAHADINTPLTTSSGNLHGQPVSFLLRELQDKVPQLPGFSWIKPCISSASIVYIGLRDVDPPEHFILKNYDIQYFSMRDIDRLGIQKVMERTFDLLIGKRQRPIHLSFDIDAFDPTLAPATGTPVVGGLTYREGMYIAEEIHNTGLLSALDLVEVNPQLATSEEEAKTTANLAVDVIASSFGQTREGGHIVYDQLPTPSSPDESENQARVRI
The experiment in a line: in vitro enzyme assay to detect the production of urea directly proportional to the activity of Arginase II. Note: in the data most compounds retested in dose-response had high values. It counts as functional. The conditions noted are these: 33.3 µM.

Assay [6] addresses T3, Proteasome subunit beta (Trypanosoma cruzi) (UniProt O96673).
T3 sequence (whole entry): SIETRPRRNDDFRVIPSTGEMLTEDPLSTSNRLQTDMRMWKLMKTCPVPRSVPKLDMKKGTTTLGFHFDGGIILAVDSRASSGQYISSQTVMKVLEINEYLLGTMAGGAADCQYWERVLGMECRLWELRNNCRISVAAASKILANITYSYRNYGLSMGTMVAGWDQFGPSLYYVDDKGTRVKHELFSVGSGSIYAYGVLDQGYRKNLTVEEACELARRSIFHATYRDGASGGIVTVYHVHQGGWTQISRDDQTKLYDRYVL
The experiment in a line: Trypanosoma cruzi proteasome chymotrypsin-like activity (TcProtChymo) assay. Note: in the data most compounds retested in dose-response had high values. The class given is functional. The conditions noted are these: 9.37 µM.

The species entered for a further assay is Homo sapiens. The experiment in a line: To identify inhibition of the IFN signalling (Jak-Stat) pathway via expression of an eGFP reporter gene under the control of an IFN-stimulated response element (ISRE) containing MxA promoter. The class given is functional. The following applies: 30 µM.
For assay [7], the target named is T4, Tyrosyl-tRNA synthetase, putative (Trypanosoma cruzi (strain CL Brener)) (UniProt Q4DSP6).
T4 sequence (whole entry): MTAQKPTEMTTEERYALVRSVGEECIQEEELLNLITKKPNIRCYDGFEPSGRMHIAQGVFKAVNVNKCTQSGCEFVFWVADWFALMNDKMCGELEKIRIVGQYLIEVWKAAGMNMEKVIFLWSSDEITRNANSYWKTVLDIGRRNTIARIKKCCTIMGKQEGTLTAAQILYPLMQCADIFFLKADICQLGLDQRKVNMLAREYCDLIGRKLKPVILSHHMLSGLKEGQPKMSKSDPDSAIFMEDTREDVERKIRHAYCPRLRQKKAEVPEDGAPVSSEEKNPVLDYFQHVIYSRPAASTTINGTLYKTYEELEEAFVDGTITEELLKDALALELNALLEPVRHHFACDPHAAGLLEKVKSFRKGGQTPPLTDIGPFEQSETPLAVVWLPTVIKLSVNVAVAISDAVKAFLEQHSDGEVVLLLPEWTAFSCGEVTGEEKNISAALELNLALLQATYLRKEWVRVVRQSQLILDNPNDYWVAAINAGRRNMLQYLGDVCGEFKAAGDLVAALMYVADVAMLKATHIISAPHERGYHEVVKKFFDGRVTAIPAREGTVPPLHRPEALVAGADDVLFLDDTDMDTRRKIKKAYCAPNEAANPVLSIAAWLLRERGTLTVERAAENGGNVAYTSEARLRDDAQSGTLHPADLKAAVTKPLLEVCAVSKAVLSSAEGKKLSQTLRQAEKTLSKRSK
The experiment in a line: Trypanosoma cruzi tyrosyl tRNA synthetase (TcYRS) _High Tyrosine SOP. Note: in the data most compounds retested in dose-response had high values. The class given is functional. The conditions noted are these: 30 µM.

Assay [8] deals with T4, Tyrosyl-tRNA synthetase, putative (Trypanosoma cruzi (strain CL Brener)). The experiment in a line: Trypanosoma cruzi tyrosyl tRNA synthetase (TcYRS) SOP. It counts as functional. The conditions noted are these: 30 µM.
In assay [9] the target is Chromo domain-containing protein 1 (Saccharomyces cerevisiae (strain ATCC 204508 / S288c) (Baker's yeast)) (UniProt P32657). The experiment in a line: ScCHD-1 Enzyme Inhibition Assay. Note: in the data most compounds retested in dose-response had high values. It counts as functional. The conditions noted are these: 30 µM.

For some of these results: Results with a measured potency or affinity are listed apart.

Chain of Chromo domain-containing protein 1 (Saccharomyces cerevisiae (strain ATCC 204508 / S288c) (Baker's yeast)) (P32657 whole entry, the tested form may be a part): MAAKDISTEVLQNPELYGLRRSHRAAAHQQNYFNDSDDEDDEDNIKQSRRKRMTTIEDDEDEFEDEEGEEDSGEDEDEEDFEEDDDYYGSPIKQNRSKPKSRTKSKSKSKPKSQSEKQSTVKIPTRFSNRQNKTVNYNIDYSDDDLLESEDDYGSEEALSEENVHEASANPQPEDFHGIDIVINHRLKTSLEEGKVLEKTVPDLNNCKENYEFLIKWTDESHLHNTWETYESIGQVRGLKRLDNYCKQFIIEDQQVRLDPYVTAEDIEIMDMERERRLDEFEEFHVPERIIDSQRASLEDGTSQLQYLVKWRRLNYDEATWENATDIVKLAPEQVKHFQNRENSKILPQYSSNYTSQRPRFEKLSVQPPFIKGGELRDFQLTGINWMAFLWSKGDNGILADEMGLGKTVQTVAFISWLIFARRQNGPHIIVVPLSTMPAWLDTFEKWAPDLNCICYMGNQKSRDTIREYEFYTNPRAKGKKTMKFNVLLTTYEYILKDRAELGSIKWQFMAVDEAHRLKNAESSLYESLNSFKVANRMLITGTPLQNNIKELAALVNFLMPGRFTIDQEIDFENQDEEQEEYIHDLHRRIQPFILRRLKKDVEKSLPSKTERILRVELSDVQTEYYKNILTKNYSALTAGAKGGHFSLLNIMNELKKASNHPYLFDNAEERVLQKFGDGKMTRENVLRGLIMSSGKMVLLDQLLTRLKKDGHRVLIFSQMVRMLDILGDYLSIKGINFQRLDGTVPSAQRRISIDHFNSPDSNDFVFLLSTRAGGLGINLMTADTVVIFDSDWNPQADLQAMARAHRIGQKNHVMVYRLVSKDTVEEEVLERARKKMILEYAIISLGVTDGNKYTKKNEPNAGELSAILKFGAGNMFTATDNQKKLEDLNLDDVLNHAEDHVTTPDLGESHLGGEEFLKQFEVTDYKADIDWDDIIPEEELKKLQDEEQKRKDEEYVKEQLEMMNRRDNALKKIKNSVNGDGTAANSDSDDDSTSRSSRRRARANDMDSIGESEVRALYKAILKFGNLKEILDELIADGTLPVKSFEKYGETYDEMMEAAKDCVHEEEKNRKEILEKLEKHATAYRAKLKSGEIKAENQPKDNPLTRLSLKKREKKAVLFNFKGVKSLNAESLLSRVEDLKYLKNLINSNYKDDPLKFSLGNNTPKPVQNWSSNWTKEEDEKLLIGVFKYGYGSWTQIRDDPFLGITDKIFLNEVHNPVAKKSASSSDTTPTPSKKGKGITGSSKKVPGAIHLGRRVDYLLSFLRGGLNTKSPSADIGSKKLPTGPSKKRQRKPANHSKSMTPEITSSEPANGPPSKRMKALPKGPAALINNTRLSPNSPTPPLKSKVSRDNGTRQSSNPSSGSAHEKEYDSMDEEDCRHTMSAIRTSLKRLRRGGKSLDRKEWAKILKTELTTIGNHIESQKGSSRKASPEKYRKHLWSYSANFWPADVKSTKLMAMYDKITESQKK
Chain of Protein translocase subunit SecA (Escherichia coli (strain K12)) (P10408 whole entry): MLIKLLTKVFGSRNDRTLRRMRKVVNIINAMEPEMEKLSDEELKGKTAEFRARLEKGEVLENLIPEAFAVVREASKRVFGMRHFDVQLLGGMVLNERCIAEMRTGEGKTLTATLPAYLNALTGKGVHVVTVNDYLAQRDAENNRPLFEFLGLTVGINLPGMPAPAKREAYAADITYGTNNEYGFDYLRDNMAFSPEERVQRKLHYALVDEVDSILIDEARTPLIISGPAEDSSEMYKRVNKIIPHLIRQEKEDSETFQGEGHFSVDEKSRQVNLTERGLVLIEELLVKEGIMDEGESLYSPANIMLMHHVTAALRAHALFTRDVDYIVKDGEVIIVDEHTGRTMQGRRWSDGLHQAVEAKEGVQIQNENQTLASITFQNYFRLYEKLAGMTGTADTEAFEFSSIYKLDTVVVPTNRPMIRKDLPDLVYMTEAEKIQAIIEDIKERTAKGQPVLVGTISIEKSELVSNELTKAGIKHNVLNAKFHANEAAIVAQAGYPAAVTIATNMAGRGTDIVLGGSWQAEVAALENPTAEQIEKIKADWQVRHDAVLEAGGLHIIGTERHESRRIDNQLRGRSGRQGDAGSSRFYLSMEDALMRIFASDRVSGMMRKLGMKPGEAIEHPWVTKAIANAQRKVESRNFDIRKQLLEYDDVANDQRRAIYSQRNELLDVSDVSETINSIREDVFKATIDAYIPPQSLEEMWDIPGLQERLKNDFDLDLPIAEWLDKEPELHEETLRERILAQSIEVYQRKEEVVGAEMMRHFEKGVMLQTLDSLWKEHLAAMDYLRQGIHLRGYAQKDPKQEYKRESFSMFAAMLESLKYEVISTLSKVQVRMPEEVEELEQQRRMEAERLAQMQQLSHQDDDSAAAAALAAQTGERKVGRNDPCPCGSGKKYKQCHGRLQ
Chain of Sialic acid-binding Ig-like lectin 9 (Homo sapiens) (Q9Y336 whole entry): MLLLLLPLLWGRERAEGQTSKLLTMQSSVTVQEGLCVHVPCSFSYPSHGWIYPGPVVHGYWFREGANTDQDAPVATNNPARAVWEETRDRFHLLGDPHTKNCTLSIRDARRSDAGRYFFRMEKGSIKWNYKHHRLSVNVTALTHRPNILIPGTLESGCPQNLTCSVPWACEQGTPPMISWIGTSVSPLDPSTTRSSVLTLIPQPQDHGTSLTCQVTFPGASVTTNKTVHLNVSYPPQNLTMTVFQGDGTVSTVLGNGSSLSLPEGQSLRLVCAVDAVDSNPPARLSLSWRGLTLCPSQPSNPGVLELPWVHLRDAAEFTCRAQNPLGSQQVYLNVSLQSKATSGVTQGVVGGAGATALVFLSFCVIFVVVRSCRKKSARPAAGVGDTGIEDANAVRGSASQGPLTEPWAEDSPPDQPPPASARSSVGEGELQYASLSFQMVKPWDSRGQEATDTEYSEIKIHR

Turning to `Cc1nccc(C2CN(Cc3cc[nH]n3)CCO2)n1` (stereo unspecified), the Percent Effect is -1.51% in [1]; 1.35% in assay [2]; 9.42% in assay [3]; 3.04% in assay [4]; -1.98% in the assay on Trypanosoma cruzi; -1.16% in assay [5]. In addition, the Percent Effect in [6] is 4.84%; in the assay filed under Homo sapiens it was -10.9%; in assay [7] it was 0%; in [8], 3.9%; in [9], -12.4%.

As to `CNC(=O)Nc1cc(-c2ccc(Br)cc2)nn1CCO`, the Percent Effect in assay [1] is -6.67%; in assay [2], 10.5%; in [3], 0.242%; in assay [4], 1.93%; in the assay on Trypanosoma cruzi, 5.94%; in [5], -16.6%. The Percent Effect in assay [6] is 3.16%; in the assay listed under Homo sapiens, -5.7%; in assay [7], 4.25%; in [8] it was 2.6%; in [9] it was -2.66%.

As for `COc1c(CNCc2cnn(C)c2)c(C(C)C)nn1C`, the Percent Effect in assay [1] was -4.88%; in [2], 23.7%; in assay [3] it was -11.3%; in [4], -0.847%; in the assay on Trypanosoma cruzi, 3.01%; in assay [5], 3.45%. The Percent Effect in [6] is 7.18%; in the assay listed under Homo sapiens, -15.7%; in assay [7], 6.37%; in assay [8], 21.9%; in assay [9] it was -13.8%.

With `c1cnc(N2C[C@H]3CCN(c4cccnc4)C[C@H]3C2)nc1`, the Percent Effect in assay [1] is -6.23%; in assay [2], -5.41%; in assay [3], -3.42%; in assay [4], -2.92%; in the assay on Trypanosoma cruzi, -2.15%; in assay [5], -0.417%. The Percent Effect in assay [6] stood at 26.1%; in the assay filed under Homo sapiens, 6.67%; in assay [7], 5.94%; in assay [8], 13.4%; in assay [9], 7.23%.

For `CSCCC1c2nc[nH]c2CCN1Cc1cc(Cl)ccc1O` (stereo unspecified), the Percent Effect is -4.06% in assay [1]; -2.67% in assay [2]; -4.48% in assay [3]; 3.19% in [4]; 2.63% in the assay on Trypanosoma cruzi; 0.521% in assay [5]. In addition, the Percent Effect in assay [6] was 18.3%; in the assay listed under Homo sapiens, 35.7%; in assay [7] it was 12.6%; in assay [8], 23.5%; in assay [9], -0.295%.

Regarding `Cc1n[nH]c(C2CN(C(=O)c3cnc[nH]3)CCO2)n1` (stereo unspecified), the Percent Effect in [1] is -2.98%; in assay [2], 7.79%; in [3], 4.4%; in assay [4], 7.68%; in the assay on Trypanosoma cruzi, 3.62%; in assay [5], -1.05%. In addition, the Percent Effect in assay [6] is 12.8%; in the assay filed under Homo sapiens, -9.06%; in assay [7], 5.71%; in assay [8], 21.2%; in [9], -19.1%.

Regarding `CCN(CC)CC(=O)NCCc1csc(N2CCCC2)n1`, the Percent Effect in assay [1] is -3.47%; in assay [2], -2.67%; in assay [3], -4.85%; in assay [4], -0.334%; in the assay on Trypanosoma cruzi it was -2.24%; in [5], -1.04%. Moreover, the Percent Effect in assay [6] was 5.41%; in the assay filed under Homo sapiens it was 5.85%; in assay [7] it was -0.546%; in assay [8], -1.24%; in [9] it was 6.78%.

Take `CC(=O)N1[C@H](Cn2cncn2)C[C@@H]2CN(c3ccc(C)nn3)CC[C@@H]21`: the Percent Effect in assay [1] was -0.849%; in assay [2], 2.6%; in [3], 1.33%; in [4], 0.483%; in the assay with Trypanosoma cruzi it was 3.83%; in assay [5] it was 0%. The Percent Effect in assay [6] was 9.98%; in the assay filed under Homo sapiens it was -9.62%; in assay [7] it was -1.07%; in [8], 1.24%; in assay [9], -3.45%.

`CC(NC(=O)NCCCc1n[nH]c(N)c1C#N)c1ccccc1` (stereo unspecified): the Percent Effect is -5.52% in assay [1]; 22.8% in assay [2]; 48.4% in assay [3]; -3.62% in [4]; 3.68% in the assay with Trypanosoma cruzi; -11.8% in assay [5]. The Percent Effect in assay [6] was 14.8%; in the assay filed under Homo sapiens, 7.81%; in [7], 6.4%; in assay [8] it was 24.1%; in [9], -5.91%.

Regarding `CC(C)(C)CC(=O)N1CC[C@@H]2[C@H](CC1)N(S(C)(=O)=O)CCS2(=O)=O`, the Percent Effect in assay [1] is -2.22%; in assay [2], 16.2%; in assay [3], -9.04%; in assay [4], 3.69%; with Trypanosoma cruzi it was 5.27%; in assay [5], 15%. Moreover, the Percent Effect is 9.89% in assay [6]; 8.9% in the assay listed under Homo sapiens; 8.91% in assay [7]; 20.7% in assay [8]; -8.05% in assay [9].

Turning to `Cn1ccc(C(=O)NC2CCC23CCN(C(=O)N2CCCC2)CC3)c1` (stereo unspecified), the Percent Effect in assay [1] was -3.06%; in assay [2] it was 16.2%; in assay [3], 3.04%; in [4], -9.67%; in the assay on Trypanosoma cruzi it was 3.42%; in assay [5], -6.05%. Besides, the Percent Effect in assay [6] is 19.2%; in the assay filed under Homo sapiens, -7.3%; in assay [7], 6.49%; in assay [8], 15.4%; in [9] it was 1.18%.

The record behind these values is ChEMBL document CHEMBL3988442, “University of Dundee, Small-Polar-MMV Screening Library” (2021).
